In PubChem BioAssay AID1159580 (chemical genetic matrix, 2015):
“And” between values parts separate entries of the source, which are not always exact repeats. Identical values can stand only once. Screen size: about 5,500 compounds; about 2,000 (36%) were called active. Roughly 18% stayed inconclusive and do not appear here. Rule as the data show it: active = normalized growth mostly below about 0.91 (no sharp cut-off); inconclusive = no clear call, values can overlap the other calls; inactive = mostly above about 0.92. The list shows a part of the results.

Assay: chemical genetic growth profiling, strain panel (AID 1159580);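 also: tested at 20 µM; growth read once vehicle control cultures reached saturation at 30 °C; 1 = growth at the plate median or of vehicle wells; lower values mean less growth of the strain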
Settings: S. cerevisiae deletion strains, growth OD

Measured: normalized growth

COC[C@]12CN(C=O)C3[C@@H]4[C@H](OC)C1[C@]3(C1CC3(O)C(OC)C(O)C4(OC(C)=O)C1C3OC(=O)c1ccccc1)[C@@H](OC)C[C@H]2O (stereo not given in full)
inactive: locus YAL021C, strain ccr4, hits give low values 1.02 | locus YAL026C, strain drs2, hits give low values 1.01 | locus YAL030W, strain snc1, hits give low values 1.01 | locus YBL061C, strain skt5, hits give low values 1.01 | locus YBR009C, strain hhf1, hits give low values 1.01 | locus YBR021W, strain FUR4, hits give low values 0.995 | locus YBR023C, strain chs3, hits give low values 1.01 | locus YBR171W, strain sec66, hits give low values 1.03 | locus YBR229C, strain ROT2, hits give low values 1.01 | locus YBR231C, strain swc5, hits give low values 1.01 | locus YBR279W, strain paf1, hits give low values 1.01 | locus YCL011C, strain gbp2, hits give low values 1.01 | locus YCL016C, strain dcc1, hits give low values 1.01 | locus YCL029C, strain bik1, hits give low values 0.997 | locus YCL061C, strain MRC1, hits give low values 1.02 | locus YCL069W, strain vba3, hits give low values 1.01 | locus YCR088W, strain abp1, hits give low values 1.01 | locus YDL005C, strain med2, hits give low values 1.02 | locus YDL035C, strain GPR1, hits give low values 1.01 | locus YDL040C, strain nat1, hits give low values 1.01 | locus YDL074C, strain BRE1, hits give low values 1.03 | locus YDL101C, strain DUN1, hits give low values 1.02 | locus YDL185W, strain tfp1, hits give low values 1.01 | locus YDL192W, strain arf1, hits give low values 1 | locus YDR001C, strain nth1, hits give low values 1.01 | locus YDR069C, strain doa4, hits give low values 1.02 | locus YDR101C, strain arx1, hits give low values 0.99 | locus YDR137W, strain rgp1, hits give low values 1.01 | locus YDR159W, strain sac3, hits give low values 1.01 | locus YDR162C, strain NBP2, hits give low values 1.02 | locus YDR195W, strain ref2 1.01 | locus YDR297W, strain sur2, hits give low values 1 | locus YDR318W, strain mcm21, hits give low values 1.01 | locus YDR334W, strain swr1, hits give low values 1.01 | locus YDR335W, strain msn5, hits give low values 0.998 | locus YDR388W, hits give low values 0.998 | locus YDR392W, strain spt3, hits give low values 1.01 | locus YDR502C, strain sam2, hits give low values 1.02 | locus YEL003W, strain gim4, hits give low values 1.01 | locus YEL037C, strain rad23, hits give low values 1 | locus YEL061C, strain CIN8 (second series), hits give low values 1 | locus YEL061C, strain CIN8, hits give low values 1.01 | locus YER015W, strain faa2, hits give low values 1.01 | locus YER016W, strain bim1, hits give low values 1.03 | locus YER110C, hits give low values 1.01 | locus YER111C, strain swi4, hits give low values 1.01 | locus YER155C, strain BEM2 (second series), hits give low values 1.03 | locus YER155C, strain BEM2, hits give low values 0.995 | locus YER167W, strain BCK2, hits give low values 1.01 | locus YFR010W, strain ubp6, hits give low values 1.02 | locus YGL078C, strain dbp3, hits give low values 1.02 | locus YGL086W, strain mad1, hits give low values 1.01 | locus YGL167C, strain pmr1, hits give low values 1.02 | locus YGL173C, strain kem1, hits give low values 1.01 | locus YGL227W, strain vid30, hits give low values 1.01 | locus YGL240W, strain doc1, hits give low values 1.01 | locus YGL248W, strain PDE1, hits give low values 1.02 | locus YGL253W, strain hxk2, hits give low values 1.02 | locus YGR135W, strain pre9, hits give low values 1.02 | locus YGR252W, strain gcn5, hits give low values 1.02 | locus YHR013C, strain ard1, hits give low values 1.01 | locus YHR027C, strain rpn1, hits give low values 1.01 | locus YHR030C, strain SLT2, hits give low values 1 and 1.05 | locus YHR079C, strain IRE1 (second series), hits give low values 1.01 | locus YHR079C, strain IRE1, hits give low values 1.04 | locus YHR094C, strain hxt1, hits give low values 1.01 | locus YHR129C, strain ARP1, hits give low values 1 | locus YHR142W, strain chs7, hits give low values 0.999 | locus YHR200W, strain rpn10, hits give low values 1.01 | locus YIL066C, strain RNR3, hits give low values 1.01 | locus YIL073C, strain SPO22, hits give low values 1.04 | locus YIL125W, strain kgd1, hits give low values 0.999 | locus YIR030C, strain dcg1, hits give low values 1 | locus YJL092W, strain hpr5, hits give low values 1.01 | locus YJL095W, strain BCK1 (second series), hits give low values 1.02 | locus YJL095W, strain BCK1, hits give low values 1.04 and 1.02 | locus YJL115W, strain asf1, hits give low values 0.997 | locus YJL129C, strain trk1, hits give low values 1.02 | locus YJL134W, strain LCB3, hits give low values 1.01 | locus YJL154C, strain vps35, hits give low values 1.01 | locus YJL164C, strain tpk1, hits give low values 1.01 | locus YJL166W, strain qcr8, hits give low values 1.01 | locus YJL168C, strain set2, hits give low values 0.997 | locus YJL187C, strain SWE1 (second series), hits give low values 1.03 | locus YJL187C, strain SWE1, hits give low values 1.01
